Results reported in PubChem BioAssay (NCI).
About 83,000 compounds went through this panel and 20% of them were active in at least one assay; those are over-represented in the sample as a whole.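 Values shown are percent growth following 48 h exposure of cells in 96-well plates to a single concentration of compound; below 10 was considered active.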 Unmarked numbers belong to inactive results. The source made the active and inactive calls.

How the values were obtained:
Assay in all cases: NCI-60 one-dose screen, 48 h (100 = growth as untreated, 0 = no growth, -100 = all killed)
Conditions in all cases: 10 µM unless noted
NCI-H23 lung = system: NCI-H23 lung
NCI-H226 lung = system: NCI-H226 lung
NCI-H322M lung = system: NCI-H322M lung
HOP-62 NSCLC = system: HOP-62 NSCLC
NCI-H460 lung = system: NCI-H460 lung
HOP-92 NSCLC = system: HOP-92 NSCLC
NCI-H522 lung = system: NCI-H522 lung
A549/ATCC NSCLC = system: A549/ATCC NSCLC
786-0 renal = system: 786-0 renal
COLO 205 colon = system: COLO 205 colon
DU-145 prostate = system: DU-145 prostate
K-562 leukemia = system: K-562 leukemia
MALME-3M melanoma = system: MALME-3M melanoma
MDA-MB-231 breast = system: MDA-MB-231 breast
RXF 393 renal = system: RXF 393 renal
SF-268 CNS = system: SF-268 CNS
SF-295 CNS = system: SF-295 CNS
SF-539 CNS = system: SF-539 CNS
UACC-257 melanoma = system: UACC-257 melanoma
M14 melanoma = system: M14 melanoma

| SMILES | growth (NCI-H23 lung) | growth (NCI-H226 lung) | growth (NCI-H322M lung) | growth (HOP-62 NSCLC) | growth (NCI-H460 lung) | growth (HOP-92 NSCLC) | growth (NCI-H522 lung) | growth (A549/ATCC NSCLC) | growth (786-0 renal) | growth (COLO 205 colon) | growth (DU-145 prostate) | growth (K-562 leukemia) | growth (MALME-3M melanoma) | growth (MDA-MB-231 breast) | growth (RXF 393 renal) | growth (SF-268 CNS) | growth (SF-295 CNS) | growth (SF-539 CNS) | growth (UACC-257 melanoma) | growth (M14 melanoma) |
| --- | --- | --- | --- | --- | --- | --- | --- | --- | --- | --- | --- | --- | --- | --- | --- | --- | --- | --- | --- | --- |
| O=C(Nc1cccc(-c2cccc(F)c2)c1)C1CCN(Cc2cccc3cccnc23)CC1 | 69.2% | 71.5% | 78.2% | 63.8% | 37% | 44.2% | 47.3% | 71.9% | 47.5% | -81% (active) | 72% | -37.6% (active) | -50% (active) | 37.8% | 68.6% | 56.8% | 56.1% | 69.5% | -2.39% (active) | -54% (active) |
| NCCN1CCNCC1 | 94.6% | 89.6% | 116% | 103% | 108% | 100% | 91.4% | 102% | 101% | 122% | 104% | 106% | 109% | 105% | 135% | 102% | 109% | 95.6% | 25.9% | 101% |
| N#Cc1c(-c2ccc(F)cc2)nc(N/N=C/c2cccc(O)c2)nc1N1CCOCC1 | 99.9% | 100% | 81.4% | 92% | 98.3% | 64.4% | 69.5% | 82.3% | 65.1% | 73.4% | 65.9% | 67.5% | 100% | 96.8% | 53.9% | 88.3% | 98.9% | 78.4% | 88.8% | 85.6% |
| O=C(Nc1cc(=O)[nH]c(=O)[nH]1)C(Cl)Cl | 107% | 102% | 95.5% | 106% | 109% | 98.8% | 90.3% | 97.4% | 107% | 122% | 113% | 99.2% | 96.7% | 102% | 106% | 99.9% | 105% | 106% | 96.5% | 106% |
| COc1cc(C(=O)N2CCN(c3ccccc3OC)CC2)c(NC(=O)c2cnccn2)cc1OCc1ccccc1 | 77.9% | 88.3% | 69.4% | 84.9% | 121% | 10.7% | 73.7% | 91.8% | 87.3% | 99.4% | 104% | 10.8% | 115% | 73.1% | 113% | 114% | 97.5% | 88.9% | 78% | 98.4% |
| CCOC(=O)/C(=C/c1c(-c2ccccc2)[nH]c2ccccc12)C(=O)c1ccc(Cl)cc1 | 55% | 71.3% | 78.6% | 48% | 33.1% | 13.5% | 19.8% | 39.6% | 26.5% | 63.2% | 65.9% | 5.66% (active) | 92.8% | 63% | 54.3% | 56.1% | -15.3% (active) | 81.5% | 77.2% | 39.5% |
| O=C(O)c1cc(N=Nc2ccc(-c3ccc(N=Nc4c(S(=O)(=O)O)cc5ccc(Nc6ccccc6)cc5c4O)cc3)cc2)ccc1O | 92.6% | 116% | 94.5% | 94.6% | 113% | 114% | 89.7% | 104% | 106% | 114% | 109% | 91.3% | 86% | 98% | 112% | 93.1% | 99.7% | 108% | 107% | 106% |
| COc1cc(NC(=O)COc2cc(C)nc3ccc(OC)cc23)cc(OC)c1 | 86.9% | 87.1% | 94% | 91.3% | 95% | 94.1% | 75% | 87% | 97.1% | 69.4% | 97.8% | 79.1% | 82.8% | 80% | 94.2% | 94.5% | 96.8% | 76.1% | 82% | 94.8% |
| Cc1cc(C)cc(Nc2nccc(-c3c(-c4ccc(F)cc4)ncn3C3CCNCC3)n2)c1 | 43.1% | 32.3% | 32.2% | 25.4% | -5.36% (active) | 26.7% | -36.2% (active) | 6.65% (active) | 11.8% | -66% (active) | 9.38% (active) | -33.3% (active) | -36.1% (active) | 7.44% (active) | 18.3% | 28.4% | 5.75% (active) | 31.3% | -50.6% (active) | -86.4% (active) |
| CC1CCN(CCCCCOc2ccc3oc4ccccc4c(=O)c3c2)CC1 | 75.6% | 90.6% | 78.7% | 98.6% | 81.8% | 83.7% | 76.2% | 73.5% | 75.7% | 58.5% | 83.9% | 33.7% | 44.4% | 76.5% | 69.1% | 79.3% | 89.8% | 77.8% | 9.5% (active) | 41% |
| CCCCCCN1C(=O)CN=C1Nc1ccc2cc3ccc(NC4=NCC(=O)N4CCCCCC)cc3nc2c1 | 64.8% | 81.7% | 79.7% | 82.4% | 57.5% | 82.9% | -9.83% (active) | 74.5% | 36.1% | 40.3% | 40.5% | -12.1% (active) | 71.5% | 30.7% | 11.6% | 47.5% | 82.7% | 76.6% | 103% | 68.2% |
| COc1ccc(-c2[nH]c3ccc(OC)cc3c2C=C(C#N)C#N)cc1 | 32.9% | 59.7% | 58.8% | 32.5% | 17.2% | 20.3% | -8.75% (active) | 32.5% | 28.9% | 5.59% (active) | 12.5% | 4.8% (active) | 60% | 53.7% | 34.4% | 52.7% | -47.1% (active) | 23.2% | 60.2% | -13.3% (active) |
| CC1CCCN(CCCCCOc2ccc3oc4ccccc4c(=O)c3c2)C1 (stereo not given) | 75% | 104% | 76.9% | 91.3% | 75.5% | 90.2% | 67.4% | 68.7% | 69.8% | 36.1% | 85.1% | 17.3% | 4.45% (active) | 67.8% | 60.8% | 72.5% | 72.9% | 77.2% | -18.8% (active) | 5.02% (active) |
| CCOc1ccccc1C(=O)/C=C/c1cc2ccccc2[nH]c1=O | -55.2% (active) | 8.19% (active) | -2.24% (active) | -33.5% (active) | -4.96% (active) | 0.541% (active) | -38.6% (active) | 16.8% | -21.7% (active) | -50.8% (active) | -37% (active) | 5.07% (active) | -39% (active) | -52.8% (active) | -69.4% (active) | -10.8% (active) | 1.85% (active) | -29.9% (active) | -9.05% (active) | -20.4% (active) |
| CCOC(=O)c1c(C)nc2c(c1N)/C(=C/c1cccs1)C(=O)N2c1ccc(OC)cc1 | 43.9% | 40.5% | 70.6% | 10.2% | 34.1% | 22% | 29.8% | 34.5% | 5.33% (active) | 63.2% | 44.5% | 59.1% | 26.9% | 36.5% | -23.1% (active) | 47.6% | 47.2% | 7.71% (active) | 36.1% | 58.2% |
| COc1ccc(C2C(c3ccccc3)C(=O)N2c2cc(OC)c(OC)c(OC)c2)cc1I (stereo not given) | 24.6% | 60.6% | 42.9% | 24.7% | 4.29% (active) | 42.5% | -9.3% (active) | 16.9% | 17.4% | -64.3% (active) | 7.36% (active) | 6.76% (active) | 80.1% | 23.3% | 24.2% | 34.9% | 17.9% | 1.87% (active) | 47.9% | 8.46% (active) |
